# Test results: PubChem BioAssay
# Activity calls are given as the source filed them. Unless noted, how the calls were made is not given here.
# Legend:
# [1] = A549 cell viability effects, profiling panel, calcein-AM fluorescence, 48 h, basal (AID 1162); settings: higher = more signal; further: test concentration not given here
# [2] = adipocyte viability effects, profiling panel, cell-based, 3T3-L1 adipocytes, calcein-AM fluorescence, 48 h, basal (AID 1163); settings: 3T3-L1 adipocytes viability, higher = more signal; further: test concentration not given here
# [3] = HepG2 cell viability effects, profiling panel, calcein-AM fluorescence, 48 h, basal (AID 1164); settings: higher = more signal; further: test concentration not given here
# [4] = MM1S cell viability effects, profiling panel, calcein-AM fluorescence, 48 h, basal (AID 1165); settings: higher = more signal;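 further: viability of MM1S multiple myeloma cells under basal unstimulated conditions; test concentration not given here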
# [5] = basal RPMI8226 viability, no added stimulus, profiling panel, cell-based, calcein-AM fluorescence, 48 h, PK04 Diversity Set (AID 1166); settings: RPMI8226 myeloma viability, higher = more signal;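 further: cells grown under basal conditions without added stimulus; test concentration not given here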
# [6] = basal HepG2 mitochondrial membrane potential changes, profiling panel, cell-based, JC-1 fluorescence, 24 h, 100 nL compound (AID 1167); settings: higher = more signal; further: test concentration not given here
# [7] = basal 3T3-L1 adipocyte mitochondrial potential changes, profiling panel, cell-based, JC-1 fluorescence, 3T3-L1 adipocytes, 24 h, 100 nL compound (AID 1168); settings: JC-1 mitochondrial fluorescence, higher = more signal, called active from +8 up or from −8 down; further: test concentration not given here
# [8] = basal RPMI8226 mitochondrial membrane potential changes, profiling panel, cell-based, JC-1 fluorescence, 24 h, 100 nL compound (AID 1169); settings: RPMI8226 myeloma, JC-1 mitochondrial potential fluorescence, higher = more signal; further: test concentration not given here
# [9] = basal MM1S mitochondrial membrane potential changes, profiling panel, cell-based, JC-1 fluorescence, 24 h, 100 nL compound (AID 1170); settings: higher = more signal; further: test concentration not given here
# [10] = A549 lung cancer cell viability effects, profiling panel, resazurin fluorescence, 24 h, PK04 Diversity Set (AID 1171); settings: higher = more signal, called active from +8 up or from −8 down; further: test concentration not given here
# [11] = HepG2 liver cancer cell viability effects, profiling panel, resazurin fluorescence, 24 h, PK04 Diversity Set (AID 1172); settings: higher = more signal; further: test concentration not given here
# [12] = basal S. cerevisiae growth modulation, no modifier, primary screen, OD600, strain BY4716, 24 h, basal condition (AID 1173); settings: OD600, 24 h, higher = more signal, called active from +8 up or from −8 down
# [13] = MM1S myeloma cell viability, profiling panel, resazurin fluorescence, basal, 24 h, PK04 Diversity Set (AID 1174); settings: higher = more signal, called active from +8 up or from −8 down;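 further: MM1S multiple myeloma cell line; test concentration not given here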
# [14] = biological target: Dihydroorotate dehydrogenase (quinone), mitochondrial (Plasmodium falciparum (isolate 3D7)) (UniProt Q08210); test: PfDHODH enzyme inhibitors, primary screen, biochemical, C-terminal His tag, absorbance 600 nm (AID 1175); settings: DCIP absorbance 600 nm, higher = more signal, called active from +8 up or from −8 down;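 further: recombinant parasite enzyme with a five histidine tag at its C terminus; test concentration not given here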
# [15] = P. aeruginosa biofilm formation inhibitors, primary screen, strain PAO1, LB-PBS medium, absorbance 600 nm (AID 1176); further: test concentration not given here; settings: P. aeruginosa PAO1 growth/biofilm, A600, 12 h; higher = more signal
# [16] = S. cerevisiae RM11-1a growth modifiers, primary screen, strain RM11-1a, OD600, basal, 24 h (AID 1177); settings: OD600, 24 h, higher = more signal, called active from +8 up or from −8 down;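 further: cultures grown under basal conditions with no added stressor; test concentration not given here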
# [17] = E. coli acrAB mutant growth effects, primary screen, E. coli filamentation inducers, strain DRC39, OD650, 24 h (AID 1178); settings: higher = more signal, called active from +8 up or from −8 down;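 further: growth measured as culture turbidity by optical density at 650 nm; test concentration not given here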
# [18] = E. coli acrAB mutant growth effects, primary screen, E. coli filamentation inducers, strain DRC39, OD650, 48 h (AID 1179);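 further: screen aims at cell division blockers that make cells filament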; settings: E. coli DRC39 delta-acrAB growth, higher = more signal, called active from +8 up or from −8 down
# [19] = RPMI8226 myeloma cell viability, profiling panel, resazurin fluorescence, basal, 24 h, PK04 Diversity Set (AID 1180); settings: higher = more signal;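 further: RPMI8826 multiple myeloma cell line at 5000 cells per well; test concentration not given here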
# [20] = biological target: E3 ubiquitin-protein ligase XIAP (Homo sapiens) (UniProt P98170); test: XIAP binders, primary screen, biophysical, small-molecule microarray, fluorescence 635 nm (AID 1181); settings: small-molecule microarray binding, higher = more signal;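 further: score merges 667 nm emission and signal to noise over triplicate slides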
# Sequence of E3 ubiquitin-protein ligase XIAP (Homo sapiens) (P98170 whole entry, looked up): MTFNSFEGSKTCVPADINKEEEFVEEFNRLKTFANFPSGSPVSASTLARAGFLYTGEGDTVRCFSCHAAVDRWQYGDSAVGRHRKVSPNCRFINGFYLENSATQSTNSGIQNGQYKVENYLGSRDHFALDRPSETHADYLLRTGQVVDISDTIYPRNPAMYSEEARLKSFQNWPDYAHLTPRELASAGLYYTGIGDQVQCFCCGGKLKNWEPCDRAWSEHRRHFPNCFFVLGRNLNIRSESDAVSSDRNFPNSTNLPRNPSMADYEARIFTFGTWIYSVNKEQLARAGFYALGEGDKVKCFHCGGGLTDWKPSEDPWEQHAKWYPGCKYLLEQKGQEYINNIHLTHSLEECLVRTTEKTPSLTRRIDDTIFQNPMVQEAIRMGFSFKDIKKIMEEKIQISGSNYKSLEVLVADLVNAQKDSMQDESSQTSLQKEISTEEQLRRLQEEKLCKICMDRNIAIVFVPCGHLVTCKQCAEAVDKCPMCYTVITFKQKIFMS
# Sequence of Dihydroorotate dehydrogenase (quinone), mitochondrial (Plasmodium falciparum (isolate 3D7)) (Q08210 whole entry, looked up): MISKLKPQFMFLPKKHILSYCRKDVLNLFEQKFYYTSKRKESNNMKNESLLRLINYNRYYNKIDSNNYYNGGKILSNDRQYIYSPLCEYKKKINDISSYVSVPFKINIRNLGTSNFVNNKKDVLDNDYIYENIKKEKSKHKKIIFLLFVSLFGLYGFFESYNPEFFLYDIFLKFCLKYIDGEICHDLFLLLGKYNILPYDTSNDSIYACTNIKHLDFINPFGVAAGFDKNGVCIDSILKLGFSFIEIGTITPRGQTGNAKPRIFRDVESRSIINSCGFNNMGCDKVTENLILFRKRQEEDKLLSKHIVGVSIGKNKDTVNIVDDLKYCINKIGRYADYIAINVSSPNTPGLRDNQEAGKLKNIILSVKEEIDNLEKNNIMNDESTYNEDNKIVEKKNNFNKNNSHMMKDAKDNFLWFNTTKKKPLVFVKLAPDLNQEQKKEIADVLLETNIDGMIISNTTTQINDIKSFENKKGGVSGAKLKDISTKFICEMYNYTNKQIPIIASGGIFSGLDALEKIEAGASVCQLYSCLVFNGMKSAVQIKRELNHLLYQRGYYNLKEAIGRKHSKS
Structure (SMILES),z-score [1],z-score [2],z-score [3],z-score [4],z-score [5],z-score [6],z-score [7],z-score [8],z-score [9],z-score [10],z-score [11],z-score [12],z-score [13],composite z-score [14],z-score [15],z-score [16],z-score [17],z-score [18],z-score [19],composite z-score [20]
Cc1ccc(S(=O)(=O)NC(CCc2ccccc2)CC(=O)C(C)(C)C)cc1 (stereo not given),0.0378,-0.795,-0.869,0.0642,-0.156,-0.696,-0.255 (inactive),-0.201,-0.236,1.34 (inactive),0.277,-1 (inactive),-0.146 (inactive),0.0379 (inactive),0.143 (inactive),0.384 (inactive),0.628 (inactive),0.274 (inactive),0.159,-0.195
CO[C@H]1COC(=O)[C@H](C)NC(=O)[C@@H](C)COC(=O)[C@H]2CCCN2C(=O)CC=C[C@H]1C,-0.622,-0.321,-0.0694,-0.151,0.353,0.132,-0.658 (inactive),-0.0639,-1.01,-0.463 (inactive),-0.384,-0.739 (inactive),0.0177 (inactive),-2.21 (inactive),-0.655 (inactive),-0.382 (inactive),0.491 (inactive),0.206 (inactive),-0.65,-0.354
O=C1CCCC(C2=CCCCC2=O)C1 (stereo not given),-0.965,-0.824,-0.114,0.322,0.652,0.512,-0.845 (inactive),0.987,-0.857,-0.684 (inactive),-0.575,0.0749 (inactive),-1.83 (inactive),0.153 (inactive),0.663 (inactive),0.541 (inactive),0.998 (inactive),0.524 (inactive),-1.01,0.197
C=CC[C@@H]1C=C[C@H](ON=C(C)CCC(=O)OC[C@H]2O[C@H](c3ccccc3)C=C[C@@H]2Oc2ccc(OC)cc2)[C@@H](CO)O1,1.21,-0.741,-0.403,-1.91,-0.428,-0.859,0.0616 (inactive),0.0738,-1.02,0.524 (inactive),0.0276,0.31 (inactive),-0.517 (inactive),-0.582 (inactive),0.347 (inactive),-0.0293 (inactive),0.741 (inactive),1.15 (inactive),-0.212,-0.0272
CCOC(=O)[C@H](CC(C)C)NC(=O)CCC1CC(OC(=O)NCc2cccc3ccccc23)CC2(CCCC(COC(=O)NCc3cccc(C(F)(F)F)c3)O2)O1 (stereo not given in full),-0.442,-0.302,0.8,0.484,0.38,0.936,0.346 (inactive),0.0118,-0.851,-0.75 (inactive),-0.189,-0.31 (inactive),0.0223 (inactive),-0.161 (inactive),0.687 (inactive),0.388 (inactive),0.939 (inactive),1.08 (inactive),0.639,-0.206
C[C@@H](c1ccccc1)N1C(=O)[C@H]2[C@H]3[C@H](O)[C@H](O)CC(=NO[C@@H]4O[C@H](CO)[C@@H](O)[C@H](O)[C@H]4O)[C@H]3CC[C@H]2C1=O,-0.306,0.221,-0.492,0.254,-0.599,-0.364,-0.507 (inactive),0.0338,-0.15,-0.154 (inactive),-0.495,0.561 (inactive),0.174 (inactive),-0.28 (inactive),0.389 (inactive),0.0857 (inactive),-0.837 (inactive),0.11 (inactive),0.577,0.057
O=C1C2=CC[C@H]3C(=O)N(c4cccc(Oc5ccccc5)c4)C(=O)[C@H]3[C@H]2[C@H](O)[C@@H]2O[C@H]12,-1.07,-0.0208,-3.98,-3.09,-3.84,-0.778,-0.298 (inactive),-1.05,-3.02,-1.35 (inactive),-1.02,-1.72 (inactive),-6.54 (inactive),-1.2 (inactive),-0.261 (inactive),-0.0295 (inactive),-0.392 (inactive),-0.281 (inactive),-3.76,0.0506
C#CCCCON=C1C[C@@H](O)[C@@H](O)[C@@H]2[C@@H]3C(=O)N(Cc4ccccc4)C(=O)[C@@H]3CC[C@@H]12,0.307,-0.198,-0.732,-0.488,0.199,0.793,0.89 (inactive),-0.323,-0.467,0.37 (inactive),0.71,-0.878 (inactive),0.736 (inactive),-1.23 (inactive),-0.601 (inactive),-0.0952 (inactive),0.777 (inactive),1.2 (inactive),0.886,-0.267
O=C(NN=C1C[C@@H](O)[C@@H](O)[C@@H]2[C@@H]3C(=O)N(C[C@@H]4CCCO4)C(=O)[C@@H]3CC[C@H]12)OCc1ccccc1,-0.0032,-0.0428,-0.718,0.338,-0.0238,-0.249,-0.0601 (inactive),0.536,-0.853,-0.714 (inactive),-0.136,0.267 (inactive),-0.239 (inactive),-0.02 (inactive),-0.531 (inactive),-0.0555 (inactive),0.593 (inactive),0.191 (inactive),0.664,0.0451
